For ten molecules, z-score and composite z-score results are on record in PubChem BioAssay.

A short description of assay [1]: resazurin metabolic signal in HepG2 cells – cell-based, resazurin fluorescence, 24 h, PK04 Diversity Set, profiling panel (AID 1172). To be noted: HepG2 viability, higher = more signal.
Assay [2] is described as follows: budding yeast growth changes without added modifier – OD600, strain BY4716, 24 h, basal condition, primary screen (AID 1173). To be noted: S. cerevisiae BY4716 growth, OD600, 24 h; higher = more signal, called active from +8 up or from −8 down.
Assay [3] can be described thus: viability profiling in MM1S myeloma cells – cell-based, resazurin fluorescence, basal, 24 h, PK04 Diversity Set, profiling panel (AID 1174).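 Also: MM1S multiple myeloma cell line.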 To be noted: higher = more signal, called active from +8 up or from −8 down.
The target in assay [4] is Dihydroorotate dehydrogenase (quinone), mitochondrial (Plasmodium falciparum (isolate 3D7)) (UniProt Q08210). Description: inhibition of P. falciparum DHODH – biochemical, C-terminal His tag, absorbance 600 nm, primary screen (AID 1175).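 Also: recombinant parasite enzyme with a five histidine tag at its C terminus.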 The note with it: PfDHODH enzyme, DCIP absorbance 600 nm; higher = more signal, called active from +8 up or from −8 down.
Dihydroorotate dehydrogenase (quinone), mitochondrial (Plasmodium falciparum (isolate 3D7)), sequence (Q08210 whole entry, looked up): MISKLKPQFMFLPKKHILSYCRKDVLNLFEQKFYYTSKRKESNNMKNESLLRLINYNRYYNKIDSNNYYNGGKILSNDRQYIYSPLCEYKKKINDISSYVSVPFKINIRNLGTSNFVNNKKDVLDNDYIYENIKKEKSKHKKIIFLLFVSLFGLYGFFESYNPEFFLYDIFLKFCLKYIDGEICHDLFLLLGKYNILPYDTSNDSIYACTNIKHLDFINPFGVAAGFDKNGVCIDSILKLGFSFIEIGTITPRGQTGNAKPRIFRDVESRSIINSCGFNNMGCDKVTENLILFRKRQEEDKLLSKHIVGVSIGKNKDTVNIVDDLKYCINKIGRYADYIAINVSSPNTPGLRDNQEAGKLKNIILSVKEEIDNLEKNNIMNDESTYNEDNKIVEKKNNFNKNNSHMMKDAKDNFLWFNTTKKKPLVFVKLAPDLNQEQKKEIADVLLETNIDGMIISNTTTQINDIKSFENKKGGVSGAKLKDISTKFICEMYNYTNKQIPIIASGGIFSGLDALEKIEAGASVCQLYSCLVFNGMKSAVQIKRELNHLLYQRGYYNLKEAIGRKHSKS
The nature of assay [5]: inhibition of PAO1 biofilm formation – strain PAO1, LB-PBS medium, absorbance 600 nm, primary screen (AID 1176). The note with it: P. aeruginosa PAO1 growth/biofilm, A600, 12 h; higher = more signal.
The nature of assay [6]: growth modulation of vineyard yeast isolate – strain RM11-1a, OD600, basal, 24 h, primary screen (AID 1177).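 Also: cultures grown under basal conditions with no added stressor.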 To be noted: S. cerevisiae RM11-1a growth, OD600, 24 h; higher = more signal, called active from +8 up or from −8 down.
Assay [7] can be described thus: growth of efflux-deficient E. coli DRC39 – strain DRC39, OD650, 24 h, E. coli filamentation inducers, primary screen (AID 1178).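 Also: growth measured as culture turbidity by optical density at 650 nm.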 The note with it: E. coli DRC39 acrAB, higher = more signal, called active from +8 up or from −8 down.
Assay [8] is described as follows: growth of efflux-deficient E. coli DRC39 – strain DRC39, OD650, 48 h, E. coli filamentation inducers, primary screen (AID 1179).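 Also: screen aims at cell division blockers that make cells filament.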 The note with it: E. coli DRC39 delta-acrAB growth, higher = more signal, called active from +8 up or from −8 down.
The nature of assay [9]: viability profiling in RPMI8226 myeloma cells – cell-based, resazurin fluorescence, basal, 24 h, PK04 Diversity Set, profiling panel (AID 1180).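 Also: RPMI8826 multiple myeloma cell line at 5000 cells per well.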 The note with it: higher = more signal.
For assay [10], the target named is E3 ubiquitin-protein ligase XIAP (Homo sapiens) (UniProt P98170). Description: small molecules binding XIAP protein – biophysical, small-molecule microarray, fluorescence 635 nm, primary screen (AID 1181).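 Also: score merges 667 nm emission and signal to noise over triplicate slides.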 The note with it: higher = more signal.
E3 ubiquitin-protein ligase XIAP (Homo sapiens), sequence (P98170 whole entry, looked up, the tested form may be a part): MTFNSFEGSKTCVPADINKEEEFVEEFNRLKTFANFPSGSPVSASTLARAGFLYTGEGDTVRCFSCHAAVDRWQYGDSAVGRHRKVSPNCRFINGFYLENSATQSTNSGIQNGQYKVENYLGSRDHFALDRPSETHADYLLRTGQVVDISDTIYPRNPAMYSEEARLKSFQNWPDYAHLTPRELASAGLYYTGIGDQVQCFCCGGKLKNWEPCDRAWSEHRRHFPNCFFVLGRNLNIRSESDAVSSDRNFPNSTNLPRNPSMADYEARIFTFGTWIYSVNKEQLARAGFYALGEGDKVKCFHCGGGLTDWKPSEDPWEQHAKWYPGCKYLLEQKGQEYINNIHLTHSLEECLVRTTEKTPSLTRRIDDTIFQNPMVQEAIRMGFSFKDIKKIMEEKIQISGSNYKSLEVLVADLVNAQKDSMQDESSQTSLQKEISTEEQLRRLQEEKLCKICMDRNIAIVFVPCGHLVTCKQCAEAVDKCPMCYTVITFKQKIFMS
The test system of assay [11] is XIP peptide (Xip251-270) binding. Description: XIP fragment 251-270 binding compounds – biochemical, small-molecule microarray, fluorescence 635/667 nm, 0.1 µg/mL protein, primary screen (AID 1182). The note with it: fluorescent protein binding, 635 nm, higher = more signal, called active from +8 up or from −8 down.
For the next assay, the system named is XIP peptide (Xip251-270). Description: compounds binding XIP fragment 251-270 – biochemical, small-molecule microarray, fluorescence 635/667 nm, 0.5 µg/mL protein, primary screen (AID 1183). To be noted: fluorescence 635 nm, higher = more signal.
Assay [12] can be described thus: blood-stage malaria parasite viability loss – strain 3D7, DAPI fluorescence, 100 nL, primary screen (AID 1184).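 Also: parasites grown inside human red blood cells in medium with human serum.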 The note with it: P. falciparum 3D7 growth, 3 d, higher = more signal.
In assay [13] the target is Homeobox protein Hox-A13 (Mus musculus) (UniProt Q62424). Description: disruptors of Hoxa13 oligonucleotide interaction – biochemical, fluorescence polarization, labeled oligonucleotide, primary screen (AID 1185). To be noted: Hoxa13:DNA binding, 15 min, higher = more signal, called active from +8 up or from −8 down.
Homeobox protein Hox-A13 (Mus musculus), sequence (Q62424 whole entry, looked up): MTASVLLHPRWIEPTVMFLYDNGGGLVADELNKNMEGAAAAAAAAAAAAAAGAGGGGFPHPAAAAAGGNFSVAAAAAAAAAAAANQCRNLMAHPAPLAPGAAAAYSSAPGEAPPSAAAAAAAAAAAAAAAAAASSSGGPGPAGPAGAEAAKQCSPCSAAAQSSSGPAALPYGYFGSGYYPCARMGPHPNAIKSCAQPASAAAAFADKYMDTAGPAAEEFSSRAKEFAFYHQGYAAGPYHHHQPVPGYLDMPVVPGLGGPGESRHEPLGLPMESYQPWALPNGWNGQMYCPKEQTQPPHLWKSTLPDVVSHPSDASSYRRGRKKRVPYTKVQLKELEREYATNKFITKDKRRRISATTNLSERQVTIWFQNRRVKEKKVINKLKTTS
Assay [14] is described as follows: blockers of DNA damage checkpoint Chk1 activation – imaging, HeLa, hydroxyurea, phospho-Chk1 antibody, percent positive cells, primary screen (AID 1186). To be noted: hydroxyurea-induced phospho-Chk1 immunofluorescence imaging, higher = more signal.
A short description of assay [15]: blockers of DNA damage checkpoint Chk1 activation – imaging, HeLa, hydroxyurea, phospho-Chk1 nuclear intensity, primary screen (AID 1187). The note with it: hydroxyurea-induced phospho-Chk1 immunofluorescence imaging, higher = more signal.

Activity calls are given as the source filed them. Unless noted, no rule for the calls is given here.

Take `[N-]=[N+]=NCc1ccccc1[C@@H]1OC(c2ccc(OCCCO)cc2)=N[C@]1(CCS(=O)(=O)c1ccccc1)C(=O)N1CCCCC1`: the z-score in [1] was -0.227; in [2], 0.287 (inactive); in [3] it was -0.814 (inactive); in assay [5], 0.286 (inactive); in [6], -0.0163 (inactive); in assay [7] it was -0.523 (inactive). Also, the z-score in assay [8] was -0.213 (inactive); in [9], -0.808; in [12] it was -2.23; in assay [13] it was -1.6 (inactive); in assay [14], 0.202 (inactive); in assay [15], 0.161 (inactive). Besides, the composite z-score is 0.667 (inactive) in assay [4], 0.0174 in assay [10], 0.603 (inactive) in [11] and 0.772 in the assay with XIP peptide (Xip251-270).
For the molecule `CC(C)(C)OC(=O)CC[C@]1(C(=O)NCCN2CCOCC2)COC(c2ccc(OCCCO)cc2)=N1`, the z-score in assay [1] is 0.0093; in [2], 0.321 (inactive); in assay [3], 0.382 (inactive); in [5], -0.525 (inactive); in [6], 0.345 (inactive); in assay [7], 0.119 (inactive). Besides, the z-score is 1.18 (inactive) in assay [8]; 0.513 in [9]; 0.51 in [12]; -3.66 (inactive) in assay [13]; -0.131 (inactive) in assay [14]; 0.0826 (inactive) in assay [15]. The composite z-score was 0.731 (inactive) in assay [4], -0.0118 in assay [10], 1.16 (inactive) in assay [11] and 0.759 with XIP peptide (Xip251-270).
Consider `OCCCC1=CC(C2CC2)N(Cc2cccc(OC(F)(F)F)c2)CC1` (stereo not given), for which the z-score in assay [1] is 0.702; in [2], -1.85 (inactive); in assay [3], 0.171 (inactive); in [5] it was -0.517 (inactive); in assay [6], 0.345 (inactive); in assay [7], 0.425 (inactive). The z-score is 0.327 (inactive) in assay [8]; 0.365 in assay [9]; -1.76 in assay [12]; -4.21 (inactive) in assay [13]; -0.245 (inactive) in assay [14]; 0.143 (inactive) in assay [15]. Also, the composite z-score in [4] was -3.08 (inactive); in assay [10], 0.324; in assay [11] it was 0.0736 (inactive); with XIP peptide (Xip251-270), 0.492.
`COC(=O)[C@@]1(Cc2ccc(OC)cc2)[C@H]2c3cc(C(=O)N4CCCC4)n(CCSCCO)c3C[C@H]2CN1C(=O)c1ccccc1`: the z-score was 0.353 in assay [1]; 1.6 (inactive) in assay [2]; 0.129 (inactive) in assay [3]; 0.923 (inactive) in [5]; 1.47 (inactive) in [6]; -1.18 (inactive) in [7]. Further, the z-score in assay [8] is -0.739 (inactive); in assay [9], -1.3; in [12] it was -1.44; in assay [13], -5.24 (inactive); in assay [14], 1.35 (inactive); in assay [15], 1.04 (inactive). Besides, the composite z-score in assay [4] is -0.0408 (inactive); in assay [10] it was 0.187; in assay [11], 0.0308 (inactive); in the assay on XIP peptide (Xip251-270) it was 0.826.
As to `COC(=O)c1c(CC[C@@H](CO)NC(=O)N[C@H](Cc2ccccc2)Cn2cc(-c3ccccn3)nn2)oc(C(C)=O)c1C(=O)OC`, the z-score in assay [1] is -1.62; in assay [2], -0.295 (inactive); in [3], -1.13 (inactive); in assay [5] it was -0.0149 (inactive); in assay [6], -0.559 (inactive); in [7] it was -0.347 (inactive). In addition, the z-score in assay [8] is -0.793 (inactive); in [9] it was -0.857; in assay [12] it was 0.0007; in [13] it was -4.84 (inactive); in assay [14], 0.269 (inactive); in assay [15] it was 0.15 (inactive). Moreover, the composite z-score in [4] is 0.0502 (inactive); in assay [10] it was -0.135; in [11] it was 0.593 (inactive); in the assay with XIP peptide (Xip251-270) it was 0.0667.
On to `O=C1C[C@@](C(=O)NCc2ccccc2)(c2ccc([N+](=O)[O-])cc2)[C@@H](c2ccc(CO)cc2)N1CC12CC3CC(CC(C3)C1)C2`, for which the z-score in [1] was -1.63; in assay [2], 0.229 (inactive); in [3] it was -3.64 (inactive); in [5], 1.06 (inactive); in assay [6] it was 0.87 (inactive); in assay [7], -0.202 (inactive). Besides, the z-score in assay [8] was 0.368 (inactive); in assay [9], -4.75; in assay [12], -0.83; in assay [13], -2.75 (inactive); in [14] it was -0.714 (inactive); in [15], -0.762 (inactive). The composite z-score in [4] was 0.59 (inactive); in assay [10], 0.0427; in assay [11], 1.9 (inactive); in the assay with XIP peptide (Xip251-270) it was 0.733.
Regarding `C=C(/C(=C/C[C@H](OC(C)=O)c1ccc(OCCO)cc1)c1cc(C(=O)OC)ccc1OC)C(C)C`, the z-score in assay [1] was 1.5; in assay [2] it was -0.962 (inactive); in assay [3] it was 0.012 (inactive); in assay [5] it was 0.613 (inactive); in assay [6] it was -0.0571 (inactive); in assay [7] it was 0.483 (inactive). For the same molecule, the z-score in assay [8] is 0.232 (inactive); in assay [9] it was 0.0628; in assay [12] it was -2.9; in assay [13], -3.69 (inactive); in assay [14], 0.418 (inactive); in [15], 1.29 (inactive). Further, the composite z-score was -0.858 (inactive) in assay [4], -0.307 in [10], 0.537 (inactive) in assay [11] and 0.808 in the assay on XIP peptide (Xip251-270).
For the molecule `O=C1C2C=CC(C(O)c3c(F)cccc3Cl)N(Nc3ccccc3F)C2C(=O)N1c1ccccc1` (stereo not given), the z-score in [1] is -0.269; in [2], -0.796 (inactive); in [3], -0.819 (inactive); in assay [5] it was 0.447 (inactive); in assay [6] it was 0.824 (inactive); in assay [7] it was -0.0281 (inactive). Besides, the z-score is 0.729 (inactive) in [8]; -0.144 in [9]; 0.562 in [12]; -0.377 (inactive) in assay [13]; 0.486 (inactive) in [14]; 0.435 (inactive) in assay [15]. The composite z-score was -0.303 (inactive) in [4], -0.0749 in assay [10], 0.433 (inactive) in [11] and 0.811 in the assay on XIP peptide (Xip251-270).
On to `COCCCNC(=O)[C@@]1(Cc2ccccc2)N=C(c2ccc(OCCCO)cc2)O[C@H]1c1ccccc1CN=[N+]=[N-]`, for which the z-score in assay [1] was -0.708; in [2], -0.176 (inactive); in assay [3], -0.78 (inactive); in [5], 0.95 (inactive); in [6] it was 0.499 (inactive); in assay [7], 0.0347 (inactive). For the same molecule, the z-score in assay [8] was 0.134 (inactive); in assay [9], -1.22; in assay [12], -2.62; in assay [13] it was -3.07 (inactive); in [14], 0.0048 (inactive); in assay [15] it was -0.194 (inactive). The composite z-score is -0.453 (inactive) in assay [4], 0.0607 in assay [10], 0.596 (inactive) in [11] and 0.801 in the assay with XIP peptide (Xip251-270).
Regarding `C=C(CCCC)/C(=C/C[C@@H](OC(C)=O)c1cccc(OCCO)c1)c1cnc2ccccc2c1`, the z-score in assay [1] is -0.256; in assay [2], -0.236 (inactive); in assay [3] it was -0.657 (inactive); in assay [5], 0.108 (inactive); in assay [6], 0.647 (inactive); in assay [7], 0.309 (inactive). Besides, the z-score in assay [8] is -0.132 (inactive); in [9], 0.418; in [12], -2.99; in [13] it was -4.61 (inactive); in assay [14] it was -0.24 (inactive); in [15], -0.359 (inactive). Further, the composite z-score in [4] is -3.06 (inactive); in [10], -0.173; in [11], -0.276 (inactive); in the assay with XIP peptide (Xip251-270), 0.114.
